# Results reported in PubChem BioAssay (NCATS).
# Results filed as inconclusive are left out. A call without a number means that no potency is given here. Active and inactive are the calls of the source. Calls follow the shape of the dose curve; as a rule, active = well fitted curve in the direction sought with a large enough effect; inconclusive = small, poorly fitted or top-dose-only effect, or another doubt; inactive = no such curve, though single readings can be large; an effect the other way counts as inactive or inconclusive.
# Experiment: qHTS of pediatric cancer cell lines to identify multiple opportunities for drug repurposing: Primary screen for Rh18 cells (AID 1347102); also: nearly all actives have a fitted effect of over 65% in size
# Conditions: Rh18 rhabdomyosarcoma viability, CellTiter-Glo luminescence, 48 h; series mostly up to 46 µM
# How it was run: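 Viability after 48 h compound treatment at 37C, 500-1,000 cells/well, read as ATP luminescence with CellTiter-Glo. Primary screens used 11-point (MIPE, 0.78 nM-46 µM) or 8-point (NPC, 0.59 nM-46 µM) final concentrations; follow-up screens used 11-point dilutions.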
# Potency is read from the fitted curve at half-maximal effect.
row,SMILES,Potency
1,Cc1cc(C(=O)NOCCO)c(Nc2ccc(I)cc2F)n(C)c1=O,inactive
2,Nc1nc(=O)n([C@H]2C[C@H](O)[C@@H](CO)O2)cc1F,inactive
3,C[C@H]1[C@@H](OC(=O)CCC(=O)O)O[C@@H]2O[C@@]3(C)CC[C@@H]4[C@H](C)CC[C@@H]1[C@@]24OO3,14.8 µM (active)
4,Cc1cnc(Nc2ccc(CN3CCOCC3)cc2)nc1Nc1cccc(S(=O)(=O)NC(C)(C)C)c1,3.72 µM (active)
5,OC[C@@H](O)[C@@H](O)[C@H](O)[C@@H](O)CO,inactive
6,CC(C)c1cc(C(C)C)c(CC(=O)NS(=O)(=O)Oc2c(C(C)C)cccc2C(C)C)c(C(C)C)c1,inactive
7,COC(=O)[C@@H]1[C@H]2C[C@@H]3c4[nH]c5ccccc5c4CCN3C[C@@H]2CC[C@@H]1O,inactive
8,C=C(C)[C@@H]1CC[C@]2(C(=O)O)CC[C@]3(C)[C@H](CC[C@@H]4[C@@]5(C)CC[C@H](O)C(C)(C)[C@@H]5CC[C@]43C)[C@@H]12,inactive
9,CC(C)C[C@H](NC(=O)[C@@H](NC(=O)c1cccc(-c2ccccc2)n1)[C@@H](C)O)B(O)O,0.0469 µM (active)
10,C[N+](C)([O-])CCNc1ccc(NCC[N+](C)(C)[O-])c2c1C(=O)c1c(O)ccc(O)c1C2=O,inactive
11,CC(C)(O)CC[C@@H](O)[C@](C)(O)[C@H]1CC[C@@]2(O)C3=CC(=O)[C@@H]4C[C@@H](O)[C@@H](O)C[C@]4(C)[C@@H]3CC[C@]12C,inactive
12,CCS(=O)(=O)Nc1ccc2[nH]c(O)c(C(=Nc3ccc(CN4CCCCC4)cc3)c3ccccc3)c2c1,4.18 µM (active)
13,c1coc(CNc2ncnc3nc[nH]c23)c1,inactive
14,CCCCOc1ccc(C(=O)Nc2ccc(F)cc2F)cc1,inactive
15,CC[C@H]1OC(=O)[C@H](C)[C@@H](O[C@H]2C[C@@](C)(OC)[C@@H](O)[C@H](C)O2)[C@H](C)[C@@H](O[C@@H]2O[C@@H](C)C[C@H](N(C)C)[C@@H]2O)[C@](C)(O)C[C@@H](C)C(=O)[C@H](C)[C@@H](O)[C@]1(C)O,inactive
16,CCNC(=O)c1cc2c(-c3cc(OCCN4CCCC4)c(Cl)cc3Cl)nc(N)nc2s1,4.69 µM (active)
17,CC(=O)O[C@H]1C[C@@H]2CC[C@H]3[C@H]4C[C@H]([N+]5(C)CCCCC5)[C@@H](OC(C)=O)[C@@]4(C)CC[C@@H]3[C@@]2(C)C[C@H]1N1CCCCC1,inactive
18,CC(C)(O)[C@H]1CC[C@@](C)([C@H]2[C@@H](O)C[C@@]3(C)[C@@H]4C[C@H](O[C@@H]5O[C@H](CO)[C@@H](O)[C@H](O)[C@@H]5O)[C@H]5C(C)(C)[C@@H](O[C@@H]6OC[C@@H](O)[C@H](O)[C@@H]6O)CC[C@@]56C[C@@]46CC[C@]23C)O1,inactive
19,O=C(Nc1ccc(Oc2ccnc3[nH]ccc23)c(F)c1)c1cccn(-c2ccc(F)cc2)c1=O,inactive
20,CC(C(C)N1CC(=O)NC(=O)C1)N1CC(=O)NC(=O)C1 (centres undefined),inactive
21,CC(=O)OC[C@@H]1O[C@@H](n2ccc(=O)[nH]c2=O)[C@H](OC(C)=O)[C@H]1OC(C)=O,inactive
22,CC(=CC(=O)Nc1ccccc1C(=O)O)c1ccc2ccccc2c1,inactive
23,Cn1cnc2c(F)c(Nc3ccc(Br)cc3F)c(C(=O)NOCCO)cc21,inactive
24,C[C@H](NC(=O)[C@@H](O)c1cc(F)cc(F)c1)C(=O)N[C@@H]1C(=O)N(C)c2ccccc2-c2ccccc21,inactive
25,CON=C(C(=O)N[C@@H]1C(=O)N2C(C(=O)O)=C(CSC(=O)c3ccco3)CS[C@H]12)c1csc(N)n1,inactive
26,C[C@@]12C[C@@]3(O)O[C@@H](O1)[C@]1(COC(=O)c4ccccc4)[C@@H]3C[C@@]12O[C@@H]1O[C@H](CO)[C@@H](O)[C@H](O)[C@@H]1O,inactive
27,C[C@]12C=CC(=O)N[C@@H]1CC[C@H]1[C@H]3CC[C@@H](C(=O)Nc4cc(C(F)(F)F)ccc4C(F)(F)F)[C@@]3(C)CC[C@@H]12,inactive
28,CC(=O)O[C@@]12CO[C@H]1C[C@H](O)[C@@]1(C)C(=O)[C@H](O)C3=C(C)[C@@H](OC(=O)C(O)[C@@H](NC(=O)OC(C)(C)C)c4ccccc4)C[C@@](O)([C@@H](OC(=O)c4ccccc4)[C@@H]21)C3(C)C (some centres undefined),inactive

# Experiment: qHTS of pediatric cancer cell lines to identify multiple opportunities for drug repurposing: Primary screen for OHS-50 cells (AID 1347103); also: nearly all actives have a fitted effect of over 40% in size
# Conditions: OHS-50 osteosarcoma viability, CellTiter-Glo luminescence, 48 h; series mostly up to 57.3 µM
# How it was run: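 Cells (500-1,000/well) rested 5 h, then received compounds for 48 h; metabolically active cells were measured by CellTiter-Glo luminescence. Final concentrations spanned up to 46 µM (MIPE, 11-point) or 0.59 nM-46 µM (NPC, 8-point) in primary screens, 11-point in follow-ups.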
row,SMILES,Potency
1,O=C(Nc1nnc(-c2ccco2)o1)c1cc(-c2ccccc2)nc2ccccc12,30.6 µM (active)
2,OCC(O)C(O)C(O)CO (centres undefined),inactive
3,Nc1nc(=O)n([C@H]2C[C@H](O)[C@@H](CO)O2)cc1F,inactive
4,C[C@H]1[C@@H](OC(=O)CCC(=O)O)O[C@@H]2O[C@@]3(C)CC[C@@H]4[C@H](C)CC[C@@H]1[C@@]24OO3,1.09 µM (active)
5,Cc1cnc(Nc2ccc(CN3CCOCC3)cc2)nc1Nc1cccc(S(=O)(=O)NC(C)(C)C)c1,2.17 µM (active)
6,OC[C@@H](O)[C@@H](O)[C@H](O)[C@@H](O)CO,inactive
7,CC(C)c1cc(C(C)C)c(CC(=O)NS(=O)(=O)Oc2c(C(C)C)cccc2C(C)C)c(C(C)C)c1,27.3 µM (active)
8,C[C@H](NC(=O)C(C#N)=Cc1cccc(Br)n1)c1ccccc1,19.3 µM (active)
9,CC(C)C[C@H](NC(=O)[C@@H](NC(=O)c1cccc(-c2ccccc2)n1)[C@@H](C)O)B(O)O,0.432 µM (active)
10,C[N+](C)([O-])CCNc1ccc(NCC[N+](C)(C)[O-])c2c1C(=O)c1c(O)ccc(O)c1C2=O,inactive
11,CCN(C(=O)c1c(O)c2c(Cl)cccc2n(C)c1=O)c1ccccc1,inactive
12,CC(C)(O)CC[C@@H](O)[C@](C)(O)[C@H]1CC[C@@]2(O)C3=CC(=O)[C@@H]4C[C@@H](O)[C@@H](O)C[C@]4(C)[C@@H]3CC[C@]12C,inactive
13,CCS(=O)(=O)Nc1ccc2[nH]c(O)c(C(=Nc3ccc(CN4CCCCC4)cc3)c3ccccc3)c2c1,1.53 µM (active)
14,c1coc(CNc2ncnc3nc[nH]c23)c1,inactive
15,CCCCOc1ccc(C(=O)Nc2ccc(F)cc2F)cc1,inactive
16,CCOc1cc2c(c(F)c1OCC)C(=N)N(CC(=O)c1cc(N3CCOCC3)c(OC)c(C(C)(C)C)c1)C2,21.7 µM (active)

row,SMILES,Potency
1,CC(Cc1ccc(O)c(O)c1)(NN)C(=O)O (centres undefined),inactive
2,CCNC(=O)c1cc2c(-c3cc(OCCN4CCCC4)c(Cl)cc3Cl)nc(N)nc2s1,3.85 µM (active)
3,Cc1ccc2nc(NCCN)c3ncc(C)n3c2c1,24.3 µM (active)
4,CC(=O)O[C@H]1C[C@@H]2CC[C@H]3[C@H]4C[C@H]([N+]5(C)CCCCC5)[C@@H](OC(C)=O)[C@@]4(C)CC[C@@H]3[C@@]2(C)C[C@H]1N1CCCCC1,inactive
5,CC(C)(O)[C@H]1CC[C@@](C)([C@H]2[C@@H](O)C[C@@]3(C)[C@@H]4C[C@H](O[C@@H]5O[C@H](CO)[C@@H](O)[C@H](O)[C@@H]5O)[C@H]5C(C)(C)[C@@H](O[C@@H]6OC[C@@H](O)[C@H](O)[C@@H]6O)CC[C@@]56C[C@@]46CC[C@]23C)O1,inactive
6,CC(=O)OC[C@@H]1O[C@@H](n2ccc(=O)[nH]c2=O)[C@H](OC(C)=O)[C@H]1OC(C)=O,inactive
7,Cc1cnc(NC(=O)Nc2cc(Br)c(C)cc2OC[C@@H]2CNCCO2)cn1,1.37 µM (active)
8,Cn1cnc2c(F)c(Nc3ccc(Br)cc3F)c(C(=O)NOCCO)cc21,inactive
9,C[C@H](NC(=O)[C@@H](O)c1cc(F)cc(F)c1)C(=O)N[C@@H]1C(=O)N(C)c2ccccc2-c2ccccc21,inactive
10,O=S(=O)(O)CCSSCCS(=O)(=O)O,inactive
11,CON=C(C(=O)N[C@@H]1C(=O)N2C(C(=O)O)=C(CSC(=O)c3ccco3)CS[C@H]12)c1csc(N)n1,inactive
12,C[C@@]12C[C@@]3(O)O[C@@H](O1)[C@]1(COC(=O)c4ccccc4)[C@@H]3C[C@@]12O[C@@H]1O[C@H](CO)[C@@H](O)[C@H](O)[C@@H]1O,inactive
13,CC(=O)C1=C(O)C=C2Oc3c(C(C)=O)c(O)c(C)c(O)c3C2(C)C1=O (centres undefined),1.72 µM (active)
14,Nc1ncn([C@@H]2O[C@H](CO)[C@@H](O)[C@@H]2O)c(=O)n1,15.3 µM (active)
15,CC(=O)O[C@@]12CO[C@H]1C[C@H](O)[C@@]1(C)C(=O)[C@H](O)C3=C(C)[C@@H](OC(=O)C(O)[C@@H](NC(=O)OC(C)(C)C)c4ccccc4)C[C@@](O)([C@@H](OC(=O)c4ccccc4)[C@@H]21)C3(C)C (some centres undefined),0.001 µM (active)
